Screening results: PubChem BioAssay, National Center for Advancing Translational Sciences (NCATS)
A selection: hits, their analogues and other compounds. The true share with any hit is near 11%.
BAZ2B inh = qHTS Assay for Inhibitors of BAZ2B; 360,000 tested, 4.4% active; Potency, µM (top dose mostly 114 µM), actives largely listed as inhibitors; AlphaScreen BAZ2B-H3K14Ac peptide displacement; Bromodomain adjacent to zinc finger domain protein 2B (Homo sapiens), Q9UIF8; AID 504333, 2011; further: nearly all actives have a fitted effect of over 60% in size
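AlphaScreen displacement: compounds (up to 110uM) incubated 30 min at room temperature with a preformed 50 nM BAZ2B/50 nM biotinylated H3K14Ac peptide complex in PBS pH 7.4 with Tween-20. Donor and acceptor beads at 10 ug/mL final added, 20 min light-protected before reading.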
JMJD2A Tudor inh = qHTS Assay for Inhibitors of JMJD2A-Tudor Domain; Lysine-specific demethylase 4A (Homo sapiens), O75164; 390,000 tested, 4.4% active; Potency, µM (series often up to 114 µM), usual class: inhibitors; AlphaScreen JMJD2A-Tudor / H3K4me3 peptide binding; further: nearly all actives have a fitted effect of over 50% in size
Target sequence (O75164 whole entry, looked up, the tested form may be a part): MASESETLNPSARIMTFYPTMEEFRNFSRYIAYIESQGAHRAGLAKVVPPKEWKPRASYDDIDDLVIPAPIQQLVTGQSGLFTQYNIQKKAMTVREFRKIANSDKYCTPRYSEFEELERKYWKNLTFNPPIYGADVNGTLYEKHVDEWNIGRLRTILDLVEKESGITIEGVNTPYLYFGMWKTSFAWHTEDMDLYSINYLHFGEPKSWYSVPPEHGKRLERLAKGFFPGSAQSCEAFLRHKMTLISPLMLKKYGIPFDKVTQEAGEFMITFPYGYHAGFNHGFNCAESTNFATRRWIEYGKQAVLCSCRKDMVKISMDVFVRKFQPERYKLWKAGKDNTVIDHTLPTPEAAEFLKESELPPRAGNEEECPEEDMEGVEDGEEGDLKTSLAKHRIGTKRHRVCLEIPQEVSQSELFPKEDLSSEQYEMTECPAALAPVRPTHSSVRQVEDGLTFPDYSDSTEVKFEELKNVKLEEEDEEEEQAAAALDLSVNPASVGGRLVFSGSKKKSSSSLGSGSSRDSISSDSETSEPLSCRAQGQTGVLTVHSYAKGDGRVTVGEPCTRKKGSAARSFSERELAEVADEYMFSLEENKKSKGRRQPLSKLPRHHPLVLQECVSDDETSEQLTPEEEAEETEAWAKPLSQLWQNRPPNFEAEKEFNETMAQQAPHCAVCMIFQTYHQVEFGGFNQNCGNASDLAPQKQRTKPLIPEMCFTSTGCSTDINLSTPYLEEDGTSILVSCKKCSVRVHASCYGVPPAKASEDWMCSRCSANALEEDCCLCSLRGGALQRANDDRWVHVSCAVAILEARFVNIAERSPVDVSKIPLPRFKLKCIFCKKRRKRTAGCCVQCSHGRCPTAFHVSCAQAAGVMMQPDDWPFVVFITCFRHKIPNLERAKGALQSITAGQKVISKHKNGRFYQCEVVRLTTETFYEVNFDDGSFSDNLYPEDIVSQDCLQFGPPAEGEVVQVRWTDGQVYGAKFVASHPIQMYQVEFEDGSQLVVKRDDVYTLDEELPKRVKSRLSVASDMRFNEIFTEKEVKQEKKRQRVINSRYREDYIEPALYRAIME
G9a block = qHTS Assay for Inhibitors of Histone Lysine Methyltransferase G9a; Histone-lysine N-methyltransferase EHMT2 (Homo sapiens), Q96KQ7; G9a H3K9 monomethylation, AlphaScreen, 2 h; Potency, µM (doses to about 102 µM), hits mostly inhibitors; 350,000 tested, 8.8% active; further: nearly all actives have a fitted effect of over 75% in size
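Step 1: enzyme (final 20 nM) with compound, 15 min RT. Step 2: substrate peptide 500 nM and SAM 20 uM, 2 h RT. Step 3: anti-H3K9me1 antibody and AlphaScreen beads, 10 min, then plate read.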
HP1b binding inh = HTS for Inhibitors of HP1-beta Chromodomain Interactions with Methylated Histone Tails | Chromobox protein homolog 1 (Homo sapiens), P83916 | AlphaScreen HP1-beta / biotin-H3K9me3 peptide binding | Potency, µM (series often up to 114 µM), usual class: inhibitors | 390,000 tested, 0.56% active | AID 540317, 2011; further: nearly all actives have a fitted effect of over 70% in size
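HP1-beta protein (50 nM final) preincubated 30 min at room temperature with biotinylated H3(1-18)K9me3 peptide (50 nM) in PBS pH 7.4, 0.01% Tween-20, then compound added for 30 min. AlphaScreen streptavidin donor/nickel chelate acceptor beads (10 ug/mL final), 30 min dark, luminescence read.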
L3MBTL1 inh = qHTS Assay for the Inhibitors of L3MBTL1; Lethal(3)malignant brain tumor-like protein 1 (Homo sapiens), Q9Y468; AlphaScreen L3MBTL1–H3K9me1 peptide binding; Potency, µM (series often up to 57.1 µM), most hits filed as inhibitors; 230,000 tested, 0.66% active; further: nearly all actives have a fitted effect of over 60% in size
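Read-out is AlphaScreen signal from streptavidin donor and nickel chelate acceptor beads (10 ug/mL final each) bridging L3MBTL1 (50 nM) and biotinylated K9-monomethylated H3(1-15) peptide (75 nM), after 30 min compound exposure at room temperature.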
A number is an active result; i = inactive; ? = inconclusive; nt = not tested or not shown; [ ] = dose if it differs, or a comment. The call rests on the fitted dose curve; in most records, active means well fitted inhibition curve with a large enough effect; inconclusive means small, poorly fitted or top-dose-only effect; inactive means no such curve, though single readings can be large or run the other way.

SMILES	BAZ2B inh	JMJD2A Tudor inh	G9a block	HP1b binding inh	L3MBTL1 inh
COc1ccc(N(CC(=O)N2CCN(C)CC2)S(=O)(=O)c2ccccc2)cc1	i	i	i	i	nt
O=C(Nc1ccc([N+](=O)[O-])cc1)C(=O)Nc1cccc(C(=O)O)c1	i	i	i	i	i
Cc1cc(C)c(NC(=O)CSc2n[nH]c(-c3ccccc3Cl)n2)c(C)c1	i	i	i	i	nt
CC(C)N1CCc2c(sc(NC(=O)CCc3ccccc3)c2C(N)=O)C1	?	i	45µM	i	i
CCN1CCN(c2ccc(S(=O)(=O)N3CCCCC3)cc2NC(=O)c2cccc(OC(F)F)c2)CC1	i	i	12.6µM	i	i
COc1ccc(CCC(=O)NNC(=S)Nc2cccc(C(C)=O)c2)cc1	i	i	40µM	i	i
O=C(O)c1cccc(CN2C(=O)SC(Nc3cccc4ccccc34)C2=O)c1 (stereo unspecified)	?	i	50µM	i	i
CCc1sc(C(=O)Nc2nc(-c3ccccn3)cs2)cc1C	nt	79.4µM	nt	i	?
O=C(CSc1nnc(SCC(=O)c2ccco2)s1)c1ccco1	?	20µM	i	?	?
CSc1nc2nc3c(cn2n1)C(=O)CC(c1ccccc1)C3 (stereo unspecified)	i	i	i[12.7 µM]	i	nt
CC1CCN(CC(=O)N2CCc3ccccc32)CC1	i	i	i	i	nt
CC1=C(C(=O)OCc2ccccc2)C(c2ccc([N+](=O)[O-])cc2)NC(=O)N1CCCCCC(=O)O (stereo unspecified)	i	i	?	i	i
CC(=O)N1CCc2cc(CNC(=O)Nc3cc(Cl)ccc3C)ccc21	i	i	i	i	nt
COc1ccc2cc3c(N)nn(C(=O)c4ccc(F)cc4)c3nc2c1	i	i	nt	i	nt
Cc1ccc(-n2c3c(cc(-c4nc(-c5ccc(Cl)cc5)cs4)c2=O)C(=O)CC(C)(C)C3)cc1	i	i	i	i	nt
O=C(NC1CCCCCC1)c1ccc2c(c1)sc1nc(-c3ccc(F)cc3)cn12	i	i	i	i	nt
Cc1cccc(-c2nc(S(=O)(=O)c3ccc(F)cc3)c(NCCCN3CCOCC3)o2)c1	71µM	?	nt	?	nt
Cc1c(Br)c(O)c(Br)c(O)c1/C=N/n1c(-c2ccccc2)n[nH]c1=S	i	25µM	0.79µM	?	nt
Cc1ccc(C)c(S(=O)(=O)n2nc(C)c(S(=O)(=O)N3CCCCCC3)c2C)c1	i	i	i	i	nt
O=C(c1cc2c(=O)n3ccccc3nc2s1)N1CCc2ccccc2C1	i	nt	40µM	nt	i
Cc1ccc(-c2nc(-c3cccnc3)sc2CC(=O)O)cc1	i	i	?	i	i
CCc1ccc(C(=O)c2cn(CC(=O)Nc3ccc4c(c3)OCCO4)c3ccc(C)cc3c2=O)cc1	i	i	i	i	nt
CCc1ccccc1S(=O)(=O)Cc1ccc(C(=O)NC(C)C)o1	nt	i	nt	i	nt
O=C(COc1ccccc1)NCC(c1cccs1)S(=O)(=O)c1ccc(Cl)cc1 (stereo unspecified)	i	17.8µM	10µM	14.1µM	nt
O=C(O)c1ccc(/C=N\Nc2ccc(S(=O)(=O)N3CCOCC3)cc2[N+](=O)[O-])cc1	?	?	50µM	i	i
SMILES	BAZ2B inh	JMJD2A Tudor inh	G9a block	HP1b binding inh	L3MBTL1 inh
COc1ccc(C2=CSC3=NNC4(CCCCC4)NN23)cc1	?	i	40µM	?	i
O=C(NCc1ccccc1)C1CCN(S(=O)(=O)c2cc([N+](=O)[O-])ccc2Cl)CC1	i	i	i	i	i
COc1ccc(NCc2nc3ccccc3n2CCOc2ccccc2)cc1	17.8µM	39.8µM	31.6µM	i	?
O=C(NCc1ccccc1)c1ccc(CS(=O)(=O)c2c(Cl)cccc2Cl)o1	i	i	i	i	nt
CCn1cc(Cl)c(C(=O)Nc2nc3ccccc3n2CCN2CCCCC2)n1	79µM	?	i	i	i
Cc1cccc(-c2cc(C(=O)NCCCn3ccnc3)c3ccccc3n2)c1	?	nt	i	nt	i
COc1ccc(OC)c(-n2c(-c3ccc(C)cc3)n[nH]c2=S)c1	i	?	?	i	i
Cc1ccc(N=Cc2sc(O)c3ccccc23)c(C)c1	i	i	8.9µM	i	i
CC(C)CN(C(=O)COC(=O)CNC(=O)c1ccccc1F)c1c(N)n(Cc2ccccc2)c(=O)[nH]c1=O	nt	i	nt	i	nt
CCOCCn1c(N2CCCC2)nc2c1c(=O)[nH]c(=O)n2C	56µM	i	?	i	i[2.29 µM]
CCOc1ccc2c(c1)NC(c1ccc(OCC)c(OCC)c1)=NC(c1ccc(F)cc1)=N2	?	25.1µM	11.2µM	?	nt
O=C(O)c1cccc(NC(=S)N/N=C/c2ccccc2OCc2cccc(Br)c2)c1	45µM	50µM	45µM	?	i
CCC(=O)N1CCc2cc(Br)cc(S(=O)(=O)CCC(=O)NCCc3cccc(C)c3)c21	i	i	i	i	nt
O=C(C[n+]1cn(C(F)F)c2ccccc21)c1ccc(Br)cc1	50µM	i	i	i	i
CC1CCN(C(=O)/C(=C\c2ccco2)NC(=O)c2ccccc2)CC1	i	i	50µM	i	nt
Cc1ccc(NC(=O)c2sc3nc(-c4ccc(F)cc4)cn3c2C)c(C)c1	i	i	i	i	nt
Cc1ccc(CNC(=O)C2CCN(S(=O)(=O)c3ccc4[nH]c(=O)ccc4c3)CC2)cc1	i	i	i	i	nt
COC(=O)CN1C(=O)CSc2ccc(S(=O)(=O)Nc3ccc(C)c(Cl)c3)cc21	i	i	i	i	nt
CN(CC(=O)Nc1ccc(N2CCOCC2)cc1)C(=O)CCNC(=O)c1ccc(Br)cc1	i	i	44.7µM	i	i
CN(C)S(=O)(=O)c1ccc(-c2csc(N/N=C/c3ccco3)n2)cc1	i	i	28.2µM	i	i
O=C(Nc1cccc(S(=O)(=O)NC2=NCCC2)c1)c1ccc(OC(F)F)cc1	i	i	?	i	i
CCOc1ccc(S(=O)(=O)N2CCN(C(=O)c3cc([N+](=O)[O-])ccc3N3CCOCC3)CC2)cc1	i	i	3.2µM	i	i
COc1ccccc1N1CCN(Cc2cc3c(cc2O)OCO3)CC1	?	?	10µM	i	nt
COc1ccc(C(=O)/C(C#N)=N/Nc2cccc([N+](=O)[O-])c2)cc1	40µM	?	?	?	i
O=C(CN1C(=O)C2CCCCC2C1=O)NC1CCCc2ccccc21 (stereo unspecified)	i	i	?	i	i
CC(NC(=O)COC(=O)c1ccc[nH]c1=O)c1ccccc1 (stereo unspecified)	nt	i	nt	i	i
N#Cc1ccc(CN2C(=O)c3ccccc3Sc3ccc(C(=O)OCc4ccco4)cc32)cc1	i	i	i	i	nt
COc1cccc(OC)c1C(=O)Nc1sc2c(c1C(N)=O)CCN(Cc1ccccc1)C2	i	i	79µM	i	i
COc1ccc(NC(=O)CCc2nnc3n(Cc4ccccc4Cl)c(=O)c4ccccc4n23)cc1	i	i	i	i	nt
O=C(/C=C/c1ccc(Br)o1)Nc1nnc(C2CC2)s1	i	nt	56µM	nt	i
